ASK1 primary – human ASK1 kinase inhibition, primary screen. inhibition, % at 7.44 µM. Q99683. AID 1159602. 22,000 compounds, 0.99% hits. AlphaScreen MKK6 phosphorylation by ASK1, luminescence; in the data active means inhibition above about 35%;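 further: 0% = median of compound wells and 100% = no enzyme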
Target sequence (Q99683 whole entry, looked up): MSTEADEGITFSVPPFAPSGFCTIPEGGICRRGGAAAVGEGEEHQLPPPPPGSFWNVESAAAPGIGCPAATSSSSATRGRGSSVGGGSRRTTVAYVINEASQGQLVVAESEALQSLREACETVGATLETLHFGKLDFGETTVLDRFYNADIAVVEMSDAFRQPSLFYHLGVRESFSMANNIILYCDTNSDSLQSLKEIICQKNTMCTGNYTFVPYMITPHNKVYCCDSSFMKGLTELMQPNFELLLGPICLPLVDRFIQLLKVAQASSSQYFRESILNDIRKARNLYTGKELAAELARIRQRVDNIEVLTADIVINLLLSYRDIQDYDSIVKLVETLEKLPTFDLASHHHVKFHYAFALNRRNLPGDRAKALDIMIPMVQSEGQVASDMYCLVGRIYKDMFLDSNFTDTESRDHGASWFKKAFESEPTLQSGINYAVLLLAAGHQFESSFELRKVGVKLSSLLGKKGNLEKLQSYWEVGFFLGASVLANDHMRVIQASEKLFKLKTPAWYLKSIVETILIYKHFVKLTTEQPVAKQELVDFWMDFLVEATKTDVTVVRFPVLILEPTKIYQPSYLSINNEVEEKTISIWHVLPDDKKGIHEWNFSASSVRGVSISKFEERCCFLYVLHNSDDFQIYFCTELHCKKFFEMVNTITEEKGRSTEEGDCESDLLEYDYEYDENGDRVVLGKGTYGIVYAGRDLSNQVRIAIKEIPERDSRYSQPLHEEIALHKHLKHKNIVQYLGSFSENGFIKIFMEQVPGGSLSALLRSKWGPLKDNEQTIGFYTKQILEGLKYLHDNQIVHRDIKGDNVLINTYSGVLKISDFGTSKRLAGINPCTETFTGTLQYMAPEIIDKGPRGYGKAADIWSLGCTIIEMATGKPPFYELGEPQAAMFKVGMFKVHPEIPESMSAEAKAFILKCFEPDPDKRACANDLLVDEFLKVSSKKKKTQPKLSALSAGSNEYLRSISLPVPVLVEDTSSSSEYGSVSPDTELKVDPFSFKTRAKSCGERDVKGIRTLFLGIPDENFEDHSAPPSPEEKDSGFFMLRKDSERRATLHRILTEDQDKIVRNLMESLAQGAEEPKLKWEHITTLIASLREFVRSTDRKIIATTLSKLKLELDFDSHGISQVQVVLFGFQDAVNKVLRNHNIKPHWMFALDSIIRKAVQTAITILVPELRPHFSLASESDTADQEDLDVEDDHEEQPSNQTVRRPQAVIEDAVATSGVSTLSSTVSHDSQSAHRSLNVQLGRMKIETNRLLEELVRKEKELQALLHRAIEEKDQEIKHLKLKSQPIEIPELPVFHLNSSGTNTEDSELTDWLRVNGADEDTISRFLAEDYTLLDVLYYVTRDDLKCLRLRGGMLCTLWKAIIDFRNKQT
ULK1 inh – blocks human autophagy kinase ULK1. AlphaScreen Atg13 phosphorylation by ULK1, luminescence. 30,000 compounds, 1.9% hits. inhibition, % at 5.96 µM. AID 1259251. O75385; in the data active means inhibition above about 43%;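 further: 0% = median of compound wells and 100% = no enzyme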
Starred values were filed as active, the others as inactive; nt = not tested or not shown; ! = not confirmed by another sample. An excerpt weighted towards active compounds, which were near 2.5% of everything screened.

SMILES	ASK1 primary	ULK1 inh
N[C@@H](Cc1cc(I)c(Oc2cc(I)c(O)c(I)c2)c(I)c1)C(=O)O	nt	79*
O=C(COc1ccc([N+](=O)[O-])cc1)N/N=C/c1cccnc1	nt	3
O=C1CCCN1CCn1cnc2c(NC3CC3)nc(-c3ccc(N4CCOCC4)nc3)nc21	-2	2
Cc1cnc(Nc2cccc(N3CCOCC3)c2)cc1Nc1ccccc1C(N)=O	-4	82*
O=C(NCCCN1CCCC1=O)c1ccn(-c2ccnc(Nc3ccc(N4CCOCC4)cc3)c2)n1	-19	4
CNC(=O)c1ccccc1Nc1cc(Nc2ccc(C(=O)N3CC[C@H](O)C3)cc2OC)ncc1C(F)(F)F	8	88*
COc1cc(Nc2nc(Nc3nc4ccccc4n3C)nc3c2ncn3Cc2ccc(C(F)(F)F)cc2)cc(OC)c1OC	21	17
c1ccc(OCCNc2nc(Nc3ncccn3)nc3nc[nH]c23)cc1	9	5
COc1ccc(CCNc2ccnc(Cl)n2)cc1	6	-14
O=C(NCc1c(-c2ccc(Cl)cc2)nc2n1CCS2)C12CC3CC(CC(C3)C1)C2	nt	-4
Cc1noc(C)c1-c1nccc(Nc2ccc(Oc3ccccc3)cc2)n1	5	-12
O=Cc1ccc(O)c(O)c1O	nt	89*
Cc1cc(-c2nc(Nc3ccc(-n4cnc(N5CCOCC5)n4)cc3)ncc2Cl)no1	-35	44*
O=C(NCc1ccccc1Cl)C1CC(=O)N(c2ccc(Br)cc2)C1 (stereo not drawn)	nt	-20
CCCNC(=O)c1ccc(-c2ccc(OC)nc2)s1	1	-1
FC(F)(F)c1cccc(CNc2ccnc(Nc3ccc(N4CCOCC4)cc3)n2)c1	36*!	-3
O=C(NCc1ccccc1)c1ccccc1Nc1ccnc(Nc2ccc(N3CCOCC3)cc2)c1	13	2
CNC(=O)c1ccccc1Nc1cc(Nc2ccc(C(=O)N(C)C)cc2C)ncc1C(F)(F)F	-27	78*
O=C(NCCO)C1CCN(c2ccc(N3CCCC3CO)nn2)CC1 (stereo not drawn)	-5	-4
Cc1cncc2cccc(N3CCN(C(=O)C(O)c4ccc(Br)cc4)CC3)c12 (stereo not drawn)	-2	-12
CC(C)n1cnc2c(Nc3ccc(N4CCOCC4)cc3)nc(Nc3nccc4ccccc34)nc21	3	27
CC(=O)Nc1ccc(Nc2cc(C)nc(N3CCN(c4ccccn4)CC3)n2)cc1	7	-11
CCCNC(=O)c1ccc2nc(Nc3nc4ccccc4n3C)sc2c1	-2	-18
CC[C@@H](C(=O)[C@@H](C)[C@@H](O)[C@H](C)CCc1ccc(C)c(O)c1C(=O)O)[C@H]1O[C@](CC)([C@H]2CC[C@](O)(CC)[C@H](C)O2)C[C@@H]1C	nt	70*
CC(C)N(CCNC(=O)c1ccc(-c2ccc(C(=O)NC3CC3)cc2)s1)C(C)C	-9	5
SMILES	ASK1 primary	ULK1 inh
CN(C)CCNC(=O)c1ccc2c(c1)CC(C(=O)Nc1ccc(-c3cn[nH]c3)cc1)CO2 (stereo not drawn)	0	1
COc1ccc2c(c1)CC(C(=O)Nc1ccc(-c3cn[nH]c3)cc1OCCO)CO2 (stereo not drawn)	17	6
COc1cc(Nc2nc(NC3CC3)c3[nH]cnc3n2)cc(OC)c1OC	-6	62*
N#C/C(=C\c1cccc([N+](=O)[O-])c1)C(=O)Nc1ccc([N+](=O)[O-])cc1Br	nt	45*
O=C(Nc1ccccc1)c1cnc(Nc2ccc3ncccc3c2)s1	-7	-16
COc1cc(Nc2cc(-c3cccs3)nc(N)n2)cc(OC)c1OC	-5	-11
CC(C)n1cnc2c(Nc3ccccc3)nc(Nc3ccc(-n4ccnc4)cc3)nc21	0	56*
CC(C(=O)Nc1cnn(-c2cccc(C(=O)Nc3ccc(N4CCOCC4)cc3)c2)c1)c1ccccc1 (stereo not drawn)	-11	-12
c1ccc(Nc2ccnn2-c2ccnc(Nc3ccc(N4CCOCC4)cc3)c2)cc1	34	-13
CN1CCN(C(=O)c2ccc(-c3cncc(C(=O)NC4CC4)c3)cc2)CC1	-2	26
Cc1noc(C)c1-c1cncc(C(=O)NCCc2ccc(O)cc2)c1	-3	-3
O=C(NCc1ccccc1)c1cncc(Nc2ccccn2)c1	-16	-1
Nc1nc(NCCO)cc(-c2csc3ccccc23)n1	-1	2
c1ccc(-c2ccc3cnc(Nc4ccc(-n5cnc(N6CCOCC6)n5)cc4)nc3c2)cc1	-11	13
NC(=O)c1ccc(-c2nc(NCCO)c3ncn(-c4ccccc4)c3n2)cc1	4	0
CS(=O)(=O)Nc1ccc(-c2ccnc(Nc3ccc(N4CCOC4=O)cc3)n2)cc1	-3	70*
CC(C)n1c(-c2cccc(N)c2)nc2c(NCc3ccccc3)ncnc21	-4	-8
Nc1ccnc(-c2ccccc2)n1	12	-9
COc1ccc(CCNc2nc(Nc3cccnc3)nc(OC)n2)cc1	3	-6
FC(F)(F)c1ccc(Nc2nc(Nc3ccc(N4CCOCC4)cc3)c3[nH]cnc3n2)cc1	25	29
CCOc1nc2cccc(C(=O)OC(C)OC(=O)OC3CCCCC3)c2n1Cc1ccc(-c2ccccc2-c2nn[nH]n2)cc1 (stereo not drawn)	nt	53*
CCN(CC)c1nc(Nc2ccccc2)nc(N2CCN(Cc3ccc4c(c3)OCO4)CC2)n1	13	-7
O=C(NCc1cccnc1)c1ccnc(Nc2ccc3ncccc3c2)c1	6	1
Cc1cncc2cccc(NC3CCCNC3)c12 (stereo not drawn)	12	72*
Cc1nc(-c2ccc3cnc(Nc4ccc(-n5cnc(N6CCOCC6)n5)cc4)nc3c2)n[nH]1	-21	19
SMILES	ASK1 primary	ULK1 inh
CNC(=O)c1ccccc1Nc1cc(Nc2ccc(F)cc2OC)ncc1C(F)(F)F	-1	87*
CC(C)n1cnc2c(Nc3ccc(N4CCOCC4)cc3)nc(Nc3ccccn3)nc21	22	69*
CC(C)N(CCNC(=O)c1cccc(-c2csc3ccccc23)n1)C(C)C	-8	1
CNC(=O)c1ccccc1Nc1cc(Nc2ccc(N3CCS(=O)CC3)cc2OC)ncc1C#N	22	90*
CC(=O)c1cccc(-c2nc(NCc3cccc(C(F)(F)F)c3)c3ncn(Cc4ccc(C(F)(F)F)cc4)c3n2)c1	5	-12
OCCNc1nc(Nc2ccc3ncccc3c2)nc2c1ncn2Cc1ccc(C(F)(F)F)cc1	-2	7
Cc1nc(C)n(-c2ccc(Nc3nccc(-c4cccc(N5CCOCC5)c4)n3)cc2)n1	4	-9
O=C(NCc1ccccc1)c1ccc2nc(NCc3ccc4c(c3)OCO4)sc2c1	-14	4
O=C(Cc1cn(-c2ccc(N3CCN(Cc4ccc5c(c4)OCO5)CC3)nn2)c2ccccc12)Nc1ccccc1	-2	0
NS(=O)(=O)c1ccc(Nc2nccc(-c3ccc(Nc4ccccc4)cc3)n2)cc1	-59	-4
c1cn(-c2ccc(Nc3nccc(-c4cncc(N5CCOCC5)c4)n3)cc2)cn1	-14	34
CNC(=O)c1ncccc1Nc1cc(Nc2ccc(N3CCOCC3)cc2OC)ncc1C(F)(F)F	24	46*
Cc1nc(Nc2cc(Nc3ccccc3S(=O)(=O)NC(C)C)c(C(F)(F)F)cn2)cc(-c2cncnc2)n1	-1	45*
O=C1CCCN1CCCNc1nc(Nc2ccccc2)c2[nH]cnc2n1	19	4
COc1ccc(CCNc2nc(Nc3cc(OC)c(OC)c(OC)c3)nc3nc[nH]c23)cc1	14	69*
CC(C)n1cnc2c(Nc3ccccc3)nc(Nc3ccccn3)nc21	-4	49*

Source: PubChem BioAssay (The Scripps Research Institute Molecular Screening Center)
